Data taken from PubChem BioAssay AID1159580 (chemical genetic matrix, 2015).
Among all 5,500 compounds or so, about 2,000 (36%) were called active. Roughly 18% stayed inconclusive and do not appear here. Cut-off read from the data, not from the text of the source: active = normalized growth mostly below about 0.91 (no sharp cut-off); inconclusive = no clear call, values can overlap the other calls; inactive = mostly above about 0.92. The list shows a part of the results.

Assay: chemical genetic growth profiling, strain panel (AID 1159580);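 note: tested at 20 µM; growth read once vehicle control cultures reached saturation at 30 °C; 1 = growth at the plate median or of vehicle wells; lower values mean less growth of the strain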
Details: growth OD
[1] = S. cerevisiae deletion strains, locus YDL101C, strain DUN1, active compounds read low
[2] = S. cerevisiae deletion strains, locus YHR030C, strain SLT2, active compounds read low
[3] = S. cerevisiae deletion strains, locus YHR079C, strain IRE1, active compounds read low
[4] = S. cerevisiae deletion strains, locus YJL095W, strain BCK1, active compounds read low
[5] = S. cerevisiae deletion strains, locus YJR066W, strain TOR1, active compounds read low
[6] = S. cerevisiae deletion strains, locus YLR113W, strain HOG1, active compounds read low
[7] = S. cerevisiae deletion strains, locus YNL183C, strain NPR1, active compounds read low
[8] = S. cerevisiae deletion strains, locus YOR231W, strain MKK1, active compounds read low
[9] = S. cerevisiae deletion strains, locus YPL256C, strain CLN2, active compounds read low

Measured: normalized growth

CCOC(=O)CCc1cc(N=Cc2cc(Cl)cc(Cl)c2O)c(O)c(N=Cc2cc(Cl)cc(Cl)c2O)c1
active: S. cerevisiae deletion strains, locus YAL013W, strain DEP1, active compounds read low 0.257 | S. cerevisiae deletion strains, locus YBR229C, strain ROT2, active compounds read low 0.225 | [1] 0.48 | S. cerevisiae deletion strains, locus YDR150W, strain NUM1, active compounds read low 0.328 | S. cerevisiae deletion strains, locus YEL061C, strain CIN8, active compounds read low 0.254 | S. cerevisiae deletion strains, locus YGR078C, strain PAC10, active compounds read low 0.14 | [2] 0.126 | S. cerevisiae deletion strains, locus YHR087W, strain rtc3, active compounds read low 0.0846 | S. cerevisiae deletion strains, locus YJL187C, strain SWE1, active compounds read low 0.204 | S. cerevisiae deletion strains, locus YJR043C, strain POL32, active compounds read low 0.403 | S. cerevisiae deletion strains, locus YJR075W, strain HOC1, active compounds read low 0.245 | S. cerevisiae deletion strains, locus YKL190W, strain CNB1, active compounds read low 0.537 | S. cerevisiae deletion strains, locus YLR039C, strain RIC1, active compounds read low 0.164 | S. cerevisiae deletion strains, locus YLR058C, strain SHM2 (second series), active compounds read low 0.598 | S. cerevisiae deletion strains, locus YLR085C, strain ARP6, active compounds read low 0.14 | S. cerevisiae deletion strains, locus YLR262C, strain YPT6, active compounds read low 0.156 | S. cerevisiae deletion strains, locus YML094W, strain GIM5, active compounds read low 0.243 | S. cerevisiae deletion strains, locus YMR219W, strain ESC1, active compounds read low 0.278 | S. cerevisiae deletion strains, locus YMR263W, strain SAP30, active compounds read low 0.354 | S. cerevisiae deletion strains, locus YNL153C, strain GIM3, active compounds read low 0.454 | S. cerevisiae deletion strains, locus YNL298W, strain CLA4 (second series), active compounds read low 0.411 | S. cerevisiae deletion strains, locus YNL322C, strain KRE1, active compounds read low 0.935 | S. cerevisiae deletion strains, locus YNR030W, strain Alg12, active compounds read low 0.63 | S. cerevisiae deletion strains, locus YPL055C, strain LGE1, active compounds read low 0.212 | S. cerevisiae deletion strains, locus YPL241C, strain CIN2, active compounds read low 0.476 | S. cerevisiae deletion strains, locus YPR135W, strain CTF4, active compounds read low 0.558 | S. cerevisiae strains, strain wild type, active compounds read low 0.555

CCOC(=O)CCc1cc(N=Cc2cc(Br)ccc2O)c(O)c(N=Cc2cc(Br)ccc2O)c1
active: S. cerevisiae deletion strains, locus YGR092W, strain DBF2, active compounds read low 0.371 | [2] 0.562 | [6] 0.65 | [9] 0.579
inactive: S. cerevisiae deletion strains, locus YAR019C, strain CDC15, active compounds read low 0.963 | S. cerevisiae deletion strains, locus YBL105C, strain PKC1, active compounds read low 0.959 | S. cerevisiae deletion strains, locus YBR135W, strain CKS1, active compounds read low 0.968 | S. cerevisiae deletion strains, locus YBR136W, strain MEC1, active compounds read low 0.966 | S. cerevisiae deletion strains, locus YBR160W, strain CDC28, active compounds read low 0.959 | S. cerevisiae deletion strains, locus YDL017W, strain CDC7, active compounds read low 0.962 | S. cerevisiae deletion strains, locus YDL028C, strain MPS1, active compounds read low 0.968 | [1] 0.967 | S. cerevisiae deletion strains, locus YDL108W, strain KIN28, active compounds read low 0.959 | S. cerevisiae deletion strains, locus YDL132W, strain cdc53, active compounds read low 0.961 | S. cerevisiae deletion strains, locus YDL214C, strain PRR2, active compounds read low 0.834 | S. cerevisiae deletion strains, locus YDR052C, strain DBF4, active compounds read low 0.953 | S. cerevisiae deletion strains, locus YDR054C, strain cdc34, active compounds read low 0.951 | S. cerevisiae deletion strains, locus YDR226W, strain ADK1, active compounds read low 0.979 | S. cerevisiae deletion strains, locus YDR477W, strain SNF1, active compounds read low 0.805 | S. cerevisiae deletion strains, locus YER123W, strain YCK3, active compounds read low 0.66 | S. cerevisiae deletion strains, locus YER133W, strain GLC7, active compounds read low 0.788 | S. cerevisiae deletion strains, locus YFL009W, strain cdc4, active compounds read low 0.962 | S. cerevisiae deletion strains, locus YFL029C, strain CAK1, active compounds read low 0.955 | S. cerevisiae deletion strains, locus YFR003C, strain YPI1, active compounds read low 0.961 | S. cerevisiae deletion strains, locus YFR019W, strain FAB1, active compounds read low 0.877 | S. cerevisiae deletion strains, locus YFR028C, strain CDC14, active compounds read low 0.974 | S. cerevisiae deletion strains, locus YGR040W, strain KSS1, active compounds read low 0.824 | S. cerevisiae deletion strains, locus YGR052W, strain FMP48, active compounds read low 0.768 | [3] 0.622 | S. cerevisiae deletion strains, locus YHR082C, strain KSP1, active compounds read low 0.843 | S. cerevisiae deletion strains, locus YHR205W, strain SCH9, active compounds read low 0.87 | S. cerevisiae deletion strains, locus YIL147C, strain SLN1, active compounds read low 0.962 | [4] 0.643 | S. cerevisiae deletion strains, locus YJL128C, strain PBS2, active compounds read low 0.942 | S. cerevisiae deletion strains, locus YJL157C, strain FAR1, active compounds read low 0.773 | S. cerevisiae deletion strains, locus YJR016C, strain ILV3, active compounds read low 0.968 | S. cerevisiae deletion strains, locus YJR066W, strain TOR1 (second series), active compounds read low 0.764 | [5] 0.727 | S. cerevisiae deletion strains, locus YKL048C, strain ELM1, active compounds read low 0.873 | S. cerevisiae deletion strains, locus YKL067W, strain YNK1, active compounds read low 0.823 | S. cerevisiae deletion strains, locus YKL101W, strain HSL1, active compounds read low 0.833 | S. cerevisiae deletion strains, locus YKL193C, strain SDS22, active compounds read low 0.965 | S. cerevisiae deletion strains, locus YKL203C, strain TOR2, active compounds read low 0.786 | S. cerevisiae deletion strains, locus YLR133W, strain CKI1, active compounds read low 0.804 | S. cerevisiae deletion strains, locus YLR403W, strain SFP1, active compounds read low 0.75 | S. cerevisiae deletion strains, locus YML070W, strain DAK1, active compounds read low 0.727 | S. cerevisiae deletion strains, locus YMR001C, strain CDC5, active compounds read low 0.961 | S. cerevisiae deletion strains, locus YMR205C, strain PFK2 (second series), active compounds read low 0.841 | S. cerevisiae deletion strains, locus YMR277W, strain FCP1, active compounds read low 0.971 | S. cerevisiae deletion strains, locus YNL006W, strain LST8, active compounds read low 0.976 | S. cerevisiae deletion strains, locus YNL020C, strain ARK1, active compounds read low 0.79 | S. cerevisiae deletion strains, locus YNL161W, strain CBK1, active compounds read low 0.959 | [7] 0.754 | S. cerevisiae deletion strains, locus YNL207W, strain RIO2, active compounds read low 0.957 | S. cerevisiae deletion strains, locus YNL222W, strain SSU72, active compounds read low 0.975 | S. cerevisiae deletion strains, locus YNL307C, strain MCK1 (second series), active compounds read low 0.76 | S. cerevisiae deletion strains, locus YOL078W, strain AVO1, active compounds read low 0.965 | S. cerevisiae deletion strains, locus YOL136C, strain PFK27, active compounds read low 0.679 | S. cerevisiae deletion strains, locus YOR061W, strain CKA2, active compounds read low 0.809 | S. cerevisiae deletion strains, locus YOR119C, strain RIO1, active compounds read low 0.84 | [8] 0.657 | S. cerevisiae deletion strains, locus YOR329C, strain SCD5, active compounds read low 0.961 | S. cerevisiae deletion strains, locus YPL031C, strain PHO85, active compounds read low 0.8 | S. cerevisiae deletion strains, locus YPL153C, strain RAD53, active compounds read low 0.784 | S. cerevisiae deletion strains, locus YPL204W, strain HRR25, active compounds read low 0.754 | S. cerevisiae deletion strains, locus YPL209C, strain IPL1, active compounds read low 0.964 | S. cerevisiae deletion strains, locus YPR025C, strain CCL1, active compounds read low 0.954 | S. cerevisiae deletion strains, locus YPR106W, strain ISR1, active compounds read low 0.98 | S. cerevisiae deletion strains, locus YPR111W, strain DBF20, active compounds read low 0.958 | S. cerevisiae deletion strains, strain NNK1, active compounds read low 0.964 | S. cerevisiae deletion strains, strain TSCII, active compounds read low 0.96

C#CCN(C)C(C)Cc1ccccc1 (stereo unspecified)
inactive: [2] 1.01 | [3] 1.03 | [4] 1.02 | [5] 0.95 | [6] 0.994 | [7] 0.959 | [8] 1.02 | [9] 0.989
